Screens from PubChem BioAssay.
The list is not random: actives were taken first. Their share in the collection is about 19%.
CHX counter: Cycloheximide Counterscreen for Small Molecule Inhibitors of Shiga Toxin. cell reporter, cycloheximide protein synthesis inhibition counterscreen. max response, %. hit rate 12% among 300,000. AID 2314, 2010; in the data active means max response mostly above about 13%, no sharp cut-off; inactive means mostly below about 14%; further: read at 38.3 µM for the half of the compounds with a filed dose
Pf growth 48h: Primary qHTS for delayed death inhibitors of the malarial parasite plastid, 48 hour incubation. P. falciparum luciferase growth in erythrocytes, 48 h. Potency, µM (doses to about 28.7 µM), hits mostly inhibitors. hit rate 5.9% among 310,000
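Cell-based growth assay: transgenic P. falciparum expressing firefly luciferase, cultured in red cells within RPMI 1640 containing 0.5% w/v Albumax, 24 mM bicarbonate and gentamycin. A drop in luciferase activity indicates inhibition.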
Shiga inhibitor: A qHTS for Small Molecule Inhibitors of Shiga Toxin; Vero cells, Shiga toxin protein synthesis inhibition reporter; inhibition, % at 38.7 µM; hit rate 9.2% among 290,000; AID 2315, 2010; in the data active means inhibition mostly above about 28%, no sharp cut-off; inactive means mostly below about 43%
Pf growth 96h: Primary qHTS for delayed death inhibitors of the malarial parasite plastid, 96 hour incubation | P. falciparum luciferase reporter growth, 96 h | Potency, µM (highest dose often 28.7 µM), usual class: inhibitors | hit rate 6.9% among 320,000
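Plates of compound plus infected erythrocytes (2% hematocrit, 0.05% parasitemia final) incubate 96 hours, 37 C, 5% CO2. Detection reagent added; reduced luminescence from the parasites' luciferase reporter flags inhibition.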
Lassa entry inh: qHTS for Inhibitors of binding or entry into cells for Lassa Virus | Lassa virus pseudotype entry inhibition, cell reporter | Potency, µM (titrated, usually from 37.9 µM), hits mostly inhibitors | hit rate 1.2% among 300,000; calls by dose curve; tested in HEK293 cells; further: nearly all actives have a fitted effect of over 50% in size
Marburg entry inh: qHTS for inhibitors of binding or entry into cells for Marburg Virus | hit rate 1.8% among 300,000 | AID 540276, 2011 | Potency, µM (titrated, usually from 37.8 µM), hits mostly inhibitors | Marburg virus pseudotyped entry inhibition, cell reporter; calls by dose curve; tested in HEK293 cells
Each line names hits and unclear results; the compound was inactive in the other large screens. Unless noted, the call rests on the fitted dose curve; in most records, active means well fitted inhibition curve with a large enough effect; inconclusive means small, poorly fitted or top-dose-only effect, or another doubt; inactive means no such curve, though single readings can be large or run the other way.

Cc1nc(C)c(-c2csc(Nc3cccnc3)n2)s1	CHX counter 34.2, Shiga inhibitor 37.7, Marburg entry inh inconclusive (no result: Pf growth 96h)
N/C(=N\OC(=O)CCc1ccccc1)c1ccccc1Cl	CHX counter 28, Shiga inhibitor 107, Pf growth 96h inconclusive, Lassa entry inh inconclusive
CC(=O)c1c(C)[nH]c(C(=O)OCC(=O)Nc2ccccc2Cl)c1C	Marburg entry inh inconclusive
COc1cc(/C=N\NC(=O)OC(C)(C)C)ccc1OC(=O)c1ccco1	Pf growth 48h inconclusive, Shiga inhibitor 82
c1ccc(N2CCN(c3nc4cc5c(cc4s3)OCO5)CC2)cc1	CHX counter 53, Shiga inhibitor 33
COc1cccc(C(=O)Nc2ccc(NC(=O)C3CC3)cn2)c1	CHX counter 29, Shiga inhibitor 70, Pf growth 96h 8.3µM, Lassa entry inh inconclusive, Marburg entry inh inconclusive
CCOc1ccccc1OCCCOc1ccc(C)cc1Cl	CHX counter 23, Shiga inhibitor 62, Lassa entry inh inconclusive
COc1ccccc1C(=O)C1CCCN(C(=O)c2ccc(C(C)=O)s2)C1 (stereo not given)	Pf growth 96h inconclusive
CCc1cc(C(=O)NCc2ccc(F)cc2)no1	none (no result: CHX counter, Pf growth 48h, Shiga inhibitor, Pf growth 96h)
COc1ccc(C(CNC(=O)c2cccc(S(=O)(=O)Nc3ccc(F)cc3)c2)N2CCCC2)cc1 (stereo not given)	Marburg entry inh inconclusive (no result: CHX counter, Pf growth 48h, Shiga inhibitor, Pf growth 96h)
O=C(Nc1ccc(F)cc1F)c1c(C(F)(F)F)ccnc1Oc1ccccc1	Pf growth 48h inconclusive, Pf growth 96h inconclusive, Marburg entry inh inconclusive
CC(C)OCCCNc1ncc2c(n1)CC(c1cccs1)CC2=O (stereo not given)	Pf growth 48h inconclusive, Pf growth 96h 13µM, Lassa entry inh inconclusive
COc1cc(OC)c2c(-c3cccc(-c4ccc(OC)c(F)c4)c3)cc(=O)oc2c1	none (no result: Pf growth 48h, Pf growth 96h, Lassa entry inh, Marburg entry inh)
O=C(NC1CC1)C1=NOC(CNc2ncc(C(F)(F)F)cc2Cl)C1 (stereo not given)	Pf growth 96h 12µM (no result: Pf growth 48h)
COC(=O)[C@@]12CCCCN1[C@H](c1ccc(-c3ccc(OC)cc3)cc1)[C@@H]1C(=O)N(C)C(=O)[C@@H]12	Pf growth 48h inconclusive (no result: CHX counter, Shiga inhibitor, Lassa entry inh, Marburg entry inh)
CN(C)S(=O)(=O)c1cc(NC(=O)CN2CCN(c3ccccc3O)CC2)ccc1Cl	Pf growth 48h inconclusive, Pf growth 96h inconclusive, Lassa entry inh 0.562µM
O=C(COc1ccc(Cl)cc1)N1CCCC1	CHX counter 12.2, Shiga inhibitor 37.1
O=C(COc1ccccc1)NNc1nc2c(F)cc(F)cc2s1	none (no result: Lassa entry inh, Marburg entry inh)
COc1ccc(-n2c(N)c(C(=O)NCC3CCCO3)sc2=S)cc1 (stereo not given)	none (no result: Pf growth 96h)
Cc1ccc(N(C(=O)Cn2nnc(-c3ccc(F)cc3)n2)C(CC(C)C)C(=O)NCC2CCCO2)cc1 (stereo not given)	Pf growth 48h 13µM, Pf growth 96h inconclusive, Marburg entry inh inconclusive
CCCC(=O)c1ccc(N2CCN(C(=O)c3ccc(Br)cc3)CC2)c(F)c1	Pf growth 96h inconclusive
Cc1ccc(NC(=O)C[n+]2cc(-c3ccc(C)cc3)n3c2CCC3)cc1	Pf growth 48h 6.57µM, Pf growth 96h 1.85µM
O=C(Nc1ccc(N2CCOCC2)c(Cl)c1)c1cc2ccccc2o1	CHX counter 39, Shiga inhibitor 71, Lassa entry inh inconclusive, Marburg entry inh inconclusive
Cc1ccc(OCC(=O)Nc2ccc(Cl)c(-c3nc4ncccc4o3)c2)cc1C	none (no result: CHX counter, Pf growth 48h, Shiga inhibitor, Pf growth 96h, Marburg entry inh)
COc1ccc(NC(=O)CCCn2c(=O)c3sccc3n(Cc3ccccc3C)c2=O)cc1	Pf growth 48h inconclusive, Lassa entry inh inconclusive, Marburg entry inh inconclusive
O=C(Nc1cccc(C(F)(F)F)c1)c1scc2c1OCCO2	CHX counter 38, Pf growth 96h inconclusive, Marburg entry inh inconclusive
Cc1ccc(SCc2nc3ccccc3n2CC(=O)Nc2c(C)cccc2C)cc1	Pf growth 48h inconclusive, Pf growth 96h inconclusive, Lassa entry inh inconclusive
CCOc1ccc(S(=O)(=O)N2CCC(C(=O)NCc3ccncc3)CC2)cc1Cl	none
CCOC(=O)C(CC)(CC)C(=O)/C=C/c1ccc(OC)cc1	Pf growth 48h inconclusive, Pf growth 96h inconclusive (no result: Lassa entry inh, Marburg entry inh)
O=C(NC1CCCCC1)C(=S)NCc1ccccc1	CHX counter 20.9, Shiga inhibitor 82.7, Marburg entry inh inconclusive
CCOC(=O)c1c(C)[nH]c(C(=O)N2CCN(c3ccc(OC)cc3)CC2)c1C	Lassa entry inh 7.9µM, Marburg entry inh inconclusive
C=CCN1C(=O)C(Cc2ccc(OCC)cc2)S/C1=N\N=C\c1cccs1 (stereo not given)	Pf growth 96h inconclusive, Lassa entry inh 11µM (no result: Pf growth 48h)
CCN(Cc1ccccc1)C(=O)COC(=O)c1cc(S(=O)(=O)Nc2c(C)n(C)n(-c3ccccc3)c2=O)ccc1C	Pf growth 96h inconclusive
CCC(Oc1ccccc1OC)C(=O)Nc1ccc2c(c1)OCCO2 (stereo not given)	CHX counter 16
CSc1nsc(SC)c1C(=O)NCCNS(=O)(=O)c1ccc(C)cc1	Pf growth 96h inconclusive
COc1cccc(C2C(C(=O)c3cccs3)=C(O)C(=O)N2CCN(C)C)c1OC (stereo not given)	none
CCCCOC(=O)c1ccc(NC(=O)c2ccoc2C)cc1	CHX counter 29, Shiga inhibitor 70
O=C(COC(=O)c1ccccn1)NC1CCCCC1	Lassa entry inh inconclusive
CCOC(=O)CNC(=O)N1CCC(CCOc2ccccc2)(C(=O)OCC)CC1	Pf growth 96h 8.3µM (no result: Shiga inhibitor)
COc1cc(C(=O)Nc2nc(-c3ccc(Cl)cc3)c(C)s2)ccc1OCC(=O)Nc1ccc(F)cc1	Pf growth 48h inconclusive, Pf growth 96h 4.1µM, Lassa entry inh 10µM, Marburg entry inh inconclusive
COC(=O)CSc1nc2ccccc2nc1SCC(=O)OC	none
O=C(CSc1nc2ccccc2n1S(=O)(=O)c1cccc([N+](=O)[O-])c1)NCc1cccs1	CHX counter 27, Marburg entry inh inconclusive
CCOc1ccc2nc(NC(=S)NCc3ccccc3)sc2c1	Pf growth 96h 4.1µM, Lassa entry inh inconclusive, Marburg entry inh inconclusive (no result: Pf growth 48h)
COc1ccc(NS(=O)(=O)c2ccc3ccccc3c2)c2ncccc12	Pf growth 48h 2.94µM, Lassa entry inh inconclusive, Marburg entry inh inconclusive
CCn1ccnc1C(O)c1cccc2ccccc12 (stereo not given)	Pf growth 96h inconclusive (no result: Lassa entry inh, Marburg entry inh)
Cc1cc(C)nc(NCc2ccc(Cl)cc2)n1	Pf growth 48h inconclusive, Lassa entry inh inconclusive, Marburg entry inh inconclusive
CCN1CCN(c2ncc(C(=O)N3CCCc4ccccc43)c3ccccc23)CC1	Pf growth 48h inconclusive, Pf growth 96h 11.7µM, Marburg entry inh inconclusive
CCCNC(=O)c1nn2c(C(F)(F)F)cc(-c3ccccc3)nc2c1Br	Pf growth 48h inconclusive, Pf growth 96h 9.3µM (no result: Lassa entry inh, Marburg entry inh)
CSc1ncccc1C(=O)OCc1ccc(COC(=O)c2cccnc2SC)cc1	none (no result: Pf growth 48h, Lassa entry inh)
O=C(NCc1ccccc1)C(=O)c1cn(CC(=O)N2CCOCC2)c2ccccc12	Pf growth 96h inconclusive (no result: Lassa entry inh, Marburg entry inh)
CCOC(=O)CSc1nc2c(sc3cccc(F)c32)c(=O)n1Cc1ccc(OC)cc1	none (no result: CHX counter, Pf growth 48h, Shiga inhibitor, Pf growth 96h, Marburg entry inh)
COc1ccc2c(c1OC)C(=O)N1c3ccccc3COC21 (stereo not given)	CHX counter 41, Shiga inhibitor 80, Marburg entry inh inconclusive
O=C(CSc1nnc(-c2ccccn2)o1)Nc1ccc(F)cc1	Shiga inhibitor 24.5 (no result: Lassa entry inh, Marburg entry inh)
COc1ccc(CC(=O)N/N=C\c2cc(Br)c(O)c(Br)c2)cc1	Pf growth 96h inconclusive (no result: Lassa entry inh, Marburg entry inh)
CC(C)c1ccc(NC(=O)COC(=O)COc2ccccc2)cc1	none
